# The sample as a whole holds a higher share of hits than the screen did.
# Artemis inh: inhibitors of human Artemis endonuclease activity; AID 686954; Q96SD1; recombinant Artemis, quenched FAM hairpin cleavage fluorescence; inhibition, % at 10 µM; 30,000 tested, 0.78% active;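 active = at 10 µM dose, at least 30% inhibition, measured as corrected fluorescence normalized to stimulator and neutral control wells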
# Target sequence (Q96SD1 whole entry, looked up): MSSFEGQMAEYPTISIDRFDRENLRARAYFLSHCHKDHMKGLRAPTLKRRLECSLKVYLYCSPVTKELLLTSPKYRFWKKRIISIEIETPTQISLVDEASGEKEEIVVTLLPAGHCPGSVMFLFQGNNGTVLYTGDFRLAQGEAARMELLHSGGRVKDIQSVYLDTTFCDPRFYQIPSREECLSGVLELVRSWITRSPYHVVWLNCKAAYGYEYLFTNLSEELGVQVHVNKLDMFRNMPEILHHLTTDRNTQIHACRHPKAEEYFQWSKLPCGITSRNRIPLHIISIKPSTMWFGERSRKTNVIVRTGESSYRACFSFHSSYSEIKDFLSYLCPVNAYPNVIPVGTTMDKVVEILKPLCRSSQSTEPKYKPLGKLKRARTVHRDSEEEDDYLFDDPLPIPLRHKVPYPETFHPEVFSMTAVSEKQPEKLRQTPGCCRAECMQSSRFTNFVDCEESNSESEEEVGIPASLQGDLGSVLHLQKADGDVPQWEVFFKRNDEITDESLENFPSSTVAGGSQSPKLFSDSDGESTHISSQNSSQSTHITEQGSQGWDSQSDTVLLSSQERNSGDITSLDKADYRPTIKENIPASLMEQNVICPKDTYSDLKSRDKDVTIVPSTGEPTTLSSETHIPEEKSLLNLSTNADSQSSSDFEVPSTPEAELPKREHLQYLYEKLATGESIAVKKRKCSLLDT
# An asterisk follows results filed as active.
SMILES,Artemis inh
O=C(COC(=O)C1CC(=O)N(c2ccc3c(c2)OCCO3)C1)Nc1ccc2c(c1)CCC2 (stereo not drawn),-7
Cc1cc(NS(=O)(=O)c2ccc(NC(=O)CCc3ccccc3)cc2)no1,2
COC(=O)c1[nH]c(=O)c2ccccc2c1O,28
Cc1noc(C)c1CSc1nc2ccccc2nc1NS(=O)(=O)c1ccc(Cl)cc1,33*
CC(=O)C(Sc1nc(NC(C)(C)C)nc(N(C)C)n1)C(C)=O,7
CC1CCc2nc(NC(=O)CN3CCOCC3)sc2C1 (stereo not drawn),7
CC(=O)c1sc2nc(-c3cccs3)cc(C(F)(F)F)c2c1N,-6
Clc1ccc(-n2cccc2/C=N/n2cnnc2)cc1,-2
Cc1ccc(N=Nc2c(N)[nH]n3c(=O)cc(-c4ccccc4)nc23)cc1,48*
COc1ccc(OC)c(NC(=O)CSC2=NCCS2)c1,-10
COC(=O)C1=C(C(=O)OC)SC2(S1)C(C(=O)OC)=C(C(=O)OC)SC1=C2c2cc(C)ccc2NC1(C)C,-2
CC1CC(C)CN(C(=O)Cn2c(=O)n(CCCCC(=O)NCc3ccco3)c(=O)c3ccccc32)C1 (stereo not drawn),-5
CC(C)NS(=O)(=O)c1ccc(NC(=O)C2CC3C=CC2C3)cc1 (stereo not drawn),6
O=C(Nc1cccnc1)c1cnn2c(C(F)F)cc(C3CC3)nc12,-4
Nc1ccc2oc(-c3cccc4ccccc34)nc2c1,-2
CO/N=C(/CNC(=O)c1ccc(Cl)cc1Cl)c1ccc(Cl)cc1,-4
Cc1nc2cc(-c3ccsc3-n3c(C)ccc3C)[nH]n2c(=O)c1Cl,30*
CCn1c(-c2ccccc2Cl)nn(CC(=O)Nc2ccccc2C)c1=S,-4
CC(C)OP(=O)(OC(C)C)C1(O)C(=O)Nc2ccccc21 (stereo not drawn),0
O=C(O)CC(C(=O)O)c1cn(Cc2ccccc2)c2ccccc12 (stereo not drawn),2
CCCCOc1ccc(CNC(=S)N/N=C/c2ccc(OC)c(OC)c2)cc1,3
COc1ccc(/C=N/NC(=O)c2cc(-c3ccc(C)cc3C)nc3ccccc23)cc1COC(C)=O,3
O=C(Cn1nc(C(F)(F)F)c2c1CCC2)NCc1ccc(Cl)cc1,-3
CCOC(=O)CSc1nnc(SCCN2C(=O)c3ccccc3C2=O)s1,-6
O=C(NC1CCCCCCC1)c1ccccc1O,0
SMILES,Artemis inh
N#Cc1cn(CC(=O)N2CCc3ccccc3C2)c2ccccc12,0
O=S(=O)(c1ccc2c(c1)OCCO2)N(Cc1ccc(F)cc1)Cc1nnc(-c2cccs2)o1,7
Cc1cc(NC(=O)COC(=O)CCCOc2ccc(Cl)cc2C)no1,0
Cc1ccc(C(=O)c2cn[nH]c2-c2ccccc2O)cc1,-1
COc1cc(-c2nnc(SCC3(c4ccccc4)OCCO3)o2)cc(OC)c1OC,-8
c1coc(CNc2nc(N3CCCCC3)nc3ccccc23)c1,6
COC(=O)COc1ccc(C2NC(=O)NC(c3ccccc3)=C2C(C)=O)cc1OC (stereo not drawn),4
CCN1/C(=C/c2ccc3ccccc3[n+]2CC)C=Cc2ccccc21,38*
Cc1cc(-c2csc(N)n2)c(C)n1C,32*
CC(C)c1ccc(C(=O)CC2(O)C(=O)N(CN3CCOCC3)c3ccccc32)cc1 (stereo not drawn),-5
CCN(CC)CCC(=O)Nc1ccc2c(c1)N(C(=O)CN(CC)CC)c1ccccc1CC2,5
O=C1C2CC=CCC2C(=O)N1c1n[nH]c(-c2ccccc2)n1 (stereo not drawn),2
O=C(COC(=O)CCCSc1nc2ccccc2[nH]1)NC(=O)NC1CCCC1,7
O=C(Nc1cccnc1)C1(F)C(F)(F)C(F)(F)C(F)(F)C(F)(F)C1(F)F,-2
COc1ccc(C2NC(=O)c3sc4nc(C)c(C(C)=O)c(-c5ccc(Cl)cc5)c4c3N2)cc1 (stereo not drawn),4
O=C(Cc1c[nH]c2ccccc12)NCc1ccc2c(c1)OCO2,5
COc1ccccc1C(=O)NCCC(=O)N1CC(=O)Nc2ccccc21,-11
O=C1C(Nc2ccccc2)=C(N2CCCCC2)C(=O)c2ccccc21,39*
O=C(Nc1ccc2oc(-c3cccc4ccccc34)nc2c1)c1ncn[nH]1,32*
COC(=O)CSc1nc(NC#N)nc(NC(C)C)n1,2
N#Cc1c(N2CCCCC2)nc(N)c2c(N)nc3c(c12)CC(c1ccccc1)O3 (stereo not drawn),13
COc1ccccc1CN(C(=O)c1ccco1)C(C(=O)NC1CCCC1)c1ccncc1 (stereo not drawn),83*
O=C(NC1CCCCCCC1)NC1CCCCC1,-4
C1CCC(c2nn3c(-c4n[nH]c5c4CCC5)nnc3s2)CC1,6
N#Cc1nc(-c2ccc(OCc3ccc(Cl)cc3)cc2)oc1NCCCn1ccnc1,49*
SMILES,Artemis inh
CCCc1ccccc1OCCNC(C)=O,-4
Cc1sc(-c2ccncc2)nc1OC(=O)c1ccccc1,-1
OCC#Cc1cnc2ccccc2c1,0
CCOC(=O)c1cnn(-c2ccccc2)c1-n1cccc1C(=O)C(=O)Nc1ccc(OC)cc1,1
COc1cc(-n2ccnc2SC)c(Cl)cc1Cl,52*
Cc1nn(-c2ccc(F)cc2)c2sc(C(=O)N3CCCCCC3)cc12,6
N#Cc1nc(-c2ccc(OCc3ccccc3)cc2)oc1NCc1ccco1,-5
C=CCn1c(=O)c(C(=O)Nc2cccnc2)c(O)c2ccccc21,16
CCCCOc1ccc(NC(=O)CN2CCN(C(=O)OCC)CC2)cc1,0
CCC1CCCCN1S(=O)(=O)c1ccc(C(=O)Nc2nnc(-c3ccccc3Cl)o2)cc1 (stereo not drawn),36*
O=C(OCc1cnc(Cl)s1)c1cccc(Cl)c1Cl,2
Cc1cc(/C=N/n2cnnc2)c(C)n1-c1ccc(OCc2ccc(Cl)cc2)cc1,33*
Nc1c(C(=O)c2ccccc2)sc2snc(SCC(=O)c3ccccc3)c12,22
O=[N+]([O-])c1ccccc1/C=C/C=N/n1c(-c2ccc(Cl)cc2)n[nH]c1=S,30*
COc1ccc(O)c(/C=N/Nc2nc(Nc3ccccc3)nc(-n3nc(C)cc3C)n2)c1,102*
Cc1cc(/C=C2\SC(=Nc3ccccc3)NC2=O)c(C)n1-c1ccc(S(N)(=O)=O)cc1,19
CCCc1cc(C(=O)N/N=C/c2ccc(C)o2)c2ccccc2n1,-3
c1ccc(-c2cc3n(c2)CCc2ccccc2-3)cc1,-5
CC(C)(C)C(=O)N1CCN(c2c(Cl)cccc2[N+](=O)[O-])CC1,7
CCOc1ccc2nc(NC(=O)C3CCCN(S(=O)(=O)c4cccs4)C3)sc2c1 (stereo not drawn),34*
Cc1cc(Cl)c(S(=O)(=O)N2CCN(c3ccccc3)CC2)cc1OCC(N)=O,10
O=C(NC(C(=O)N/N=C/c1c2ccccc2cc2ccccc12)c1n[nH]c(=O)c2ccccc12)c1ccccc1 (stereo not drawn),44*
O=C(COC(=O)c1cc(-c2ccco2)nc2ccccc12)NCc1ccc2c(c1)OCO2,23
O=C(CC1SC(N2CCCCC2)=NC1=O)Nc1cccc(C(=O)O)c1 (stereo not drawn),3
O=C(Nc1nc(-c2ccco2)c(-c2ccco2)s1)C1CC(=O)N(c2ccc3c(c2)OCCO3)C1 (stereo not drawn),32*
Cc1cc(C)nc(NS(=O)(=O)c2ccc(NC(=S)NC(=O)CC(C)C)cc2)n1,-2
CCN1CCN(C(=O)c2ccc(NS(=O)(=O)c3ccccc3)cc2)CC1,-8
Oc1ccc2[nH]cnc2c1CN1CCCCC1,0
C=CCN1C=CC(=C/C=C(/C#N)C(=O)OCC)C=C1,-24
